{"source": "the supplement of paper PMC8728848", "binders": {"B1": {"name": "Flo11 (Saccharomyces cerevisiae), Q1H8S8 (protein)", "chain": "MGSSHHHHHHSSGLVPRGSHMFPTALVPRGSSEGTSCNSIVNGCPNLDFNWHMDQQNIMQYTLDVTSVSWVQDNTYQITIHVKGKENIDLKYLWSLKIIGVTGPKGTVQLYGYNENTYLIDNPTDFTATFEVYATQDVNSCQVWMPNFQIQFEYLQGSAAQYASSWQWGTTSFDLSTGCNNYDNQGHSQTDFPGFYWNIDCDNNCGGTKSS"}}, "assay_in_all_cases": "glycan array binding signal (z-score within array); higher = stronger binding", "conditions_in_all_cases": "glycan notation: IUPAC condensed, linker removed", "key": {"[1]": {"target": "Fuc(a1-2)Gal(b1-4)GlcNAc(b1-3)Gal(b1-4)GlcNAc", "method_in_brief": "(§1)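 Negative Z-scores can be read as non-binding. The Z-score is calculated within each array and then averaged across arrays of one protein sequence at different concentrations or buffers and across linkers. Arrays, 3228 in all, were curated from the Consortium for Functional Glycomics database and kept only where the protein sequence was available.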"}, "[2]": {"target": "Fuc(a1-3)[Gal3S(b1-4)]GlcNAc6S", "method_in_brief": "as §1"}, "[3]": {"target": "Fuc(a1-3)[Neu5Ac(a2-3)]Gal(b1-4)GlcNAc(b1-3)GalNAc", "method_in_brief": "as §1"}, "[4]": {"target": "Gal(b1-3)GalNAc(b1-4)[Neu5Ac(a2-3)]Gal(b1-4)Glc", "method_in_brief": "as §1"}, "[5]": {"target": "Gal(b1-3)[Fuc(a1-4)]GlcNAc(b1-3)Gal(b1-4)[Fuc(a1-3)]GlcNAc", "method_in_brief": "as §1"}, "Gal(b1-4)Glc6S": {"target": "Gal(b1-4)Glc6S", "method_in_brief": "as §1"}, "[6]": {"target": "Gal(b1-4)GlcNAc(b1-2)Man(a1-6)Man(b1-4)GlcNAc(b1-4)GlcNAc", "method_in_brief": "as §1"}, "[7]": {"target": "Gal(b1-4)GlcNAc(b1-2)Man(a1-6)[Man(a1-3)]Man(b1-4)GlcNAc(b1-4)GlcNAc", "method_in_brief": "as §1"}, "[8]": {"target": "Gal(b1-4)GlcNAc(b1-6)[Gal(b1-3)]GalNAc", "method_in_brief": "as §1"}, "[9]": {"target": "Gal3S(b1-3)[Fuc(a1-4)]GlcNAc", "method_in_brief": "as §1"}, "GalNAc(b1-3)Gal": {"target": "GalNAc(b1-3)Gal", "method_in_brief": "as §1"}, "[10]": {"target": "GalNAc(b1-3)Gal(a1-4)Gal(b1-4)GlcNAc", "method_in_brief": "as §1"}, "[11]": {"target": "GlcNAc(a1-4)Gal(b1-4)GlcNAc(b1-3)Gal(b1-4)[Fuc(a1-3)]GlcNAc(b1-3)Gal(b1-4)[Fuc(a1-3)]GlcNAc", "method_in_brief": "as §1"}, "[12]": {"target": "GlcNAc(b1-2)Man(a1-3)[GlcNAc(b1-2)Man(a1-6)]Man(b1-4)GlcNAc(b1-4)GlcNAc", "method_in_brief": "as §1"}, "GlcNAc(b1-3)Gal(b1-4)Glc": {"target": "GlcNAc(b1-3)Gal(b1-4)Glc", "method_in_brief": "as §1"}, "Kdn(a2-3)Gal(b1-4)GlcNAc": {"target": "Kdn(a2-3)Gal(b1-4)GlcNAc", "method_in_brief": "as §1"}, "[13]": {"target": "Man(a1-2)Man(a1-2)Man(a1-3)Man", "method_in_brief": "as §1"}, "Man(a1-3)[Man(a1-6)]Man": {"target": "Man(a1-3)[Man(a1-6)]Man", "method_in_brief": "as §1"}, "[14]": {"target": "Neu5Ac(a2-3)Gal(b1-3)GalNAc(b1-3)Gal(a1-4)Gal(b1-4)Glc", "method_in_brief": "as §1"}, "[15]": {"target": "Neu5Ac(a2-3)Gal(b1-3)[Neu5Ac(a2-3)Gal(b1-4)]GlcNAc", "method_in_brief": "as §1"}, "Neu5Ac(a2-6)Gal(b1-4)Glc": {"target": "Neu5Ac(a2-6)Gal(b1-4)Glc", "method_in_brief": "as §1"}, "[16]": {"target": "Neu5Ac(a2-8)Neu5Ac(a2-3)[GalNAc(b1-4)]Gal(b1-4)Glc", "method_in_brief": "as §1"}, "[17]": {"target": "Neu5Ac9Ac(a2-3)Gal(b1-3)GlcNAc", "method_in_brief": "as §1"}, "[18]": {"target": "Neu5Ac9Ac(a2-6)Gal(b1-4)GlcNAc", "method_in_brief": "as §1"}, "[19]": {"target": "Neu5Gc(a2-3)Gal(b1-4)[Fuc(a1-3)]GlcNAc", "method_in_brief": "as §1"}}, "note": "Many of the other results were omitted from the sample, so the strongest signals are more common in it than they were."}
{"binder": "B1", "values": [{"measurement": "glycan array binding signal (z-score)", "setting": "[1]", "result": -0.01}, {"measurement": "glycan array binding signal (z-score)", "setting": "[2]", "result": 1.26}, {"measurement": "glycan array binding signal (z-score)", "setting": "[3]", "result": 3.1}, {"measurement": "glycan array binding signal (z-score)", "setting": "[4]", "result": 2.88}, {"measurement": "glycan array binding signal (z-score)", "setting": "[5]", "result": -0.502}, {"measurement": "glycan array binding signal (z-score)", "setting": "Gal(b1-4)Glc6S", "result": -0.505}, {"measurement": "glycan array binding signal (z-score)", "setting": "[6]", "result": -0.507}, {"measurement": "glycan array binding signal (z-score)", "setting": "[7]", "result": -0.506}, {"measurement": "glycan array binding signal (z-score)", "setting": "[8]", "result": -0.482}, {"measurement": "glycan array binding signal (z-score)", "setting": "[9]", "result": -0.502}, {"measurement": "glycan array binding signal (z-score)", "setting": "GalNAc(b1-3)Gal", "result": 3.63}, {"measurement": "glycan array binding signal (z-score)", "setting": "[10]", "result": 4.27}, {"measurement": "glycan array binding signal (z-score)", "setting": "[11]", "result": 0.071}, {"measurement": "glycan array binding signal (z-score)", "setting": "[12]", "result": -0.505}, {"measurement": "glycan array binding signal (z-score)", "setting": "GlcNAc(b1-3)Gal(b1-4)Glc", "result": 1.26}, {"measurement": "glycan array binding signal (z-score)", "setting": "Kdn(a2-3)Gal(b1-4)GlcNAc", "result": -0.496}, {"measurement": "glycan array binding signal (z-score)", "setting": "[13]", "result": -0.505}, {"measurement": "glycan array binding signal (z-score)", "setting": "Man(a1-3)[Man(a1-6)]Man", "result": -0.502}, {"measurement": "glycan array binding signal (z-score)", "setting": "[14]", "result": 3.08}, {"measurement": "glycan array binding signal (z-score)", "setting": "[15]", "result": -0.511}, {"measurement": "glycan array binding signal (z-score)", "setting": "Neu5Ac(a2-6)Gal(b1-4)Glc", "result": -0.507}, {"measurement": "glycan array binding signal (z-score)", "setting": "[16]", "result": 3.67}, {"measurement": "glycan array binding signal (z-score)", "setting": "[17]", "result": -0.505}, {"measurement": "glycan array binding signal (z-score)", "setting": "[18]", "result": -0.494}, {"measurement": "glycan array binding signal (z-score)", "setting": "[19]", "result": 3.45}]}
